High-throughput results from PubChem BioAssay.
Compounds with a hit are over-represented: about 1.1% of the library has one in this group of screens.
RXFP1 antag = qHTS Assay for Antagonists of the Relaxin Receptor RXFP1; Relaxin receptor 1 (Homo sapiens), Q9HBX9; HEK293-RXFP1, relaxin-stimulated cAMP HTRF, 30 min; hits give low values; activity change, negative = inhibition, % at 57.5 µM; hit rate 0.59% among 350,000; AID 1259400, 2018;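 active = activity change of -60% or lower, but not beyond a set lower limit; inconclusive = change between -60% and -40%, or beyond the set limit; inactive = change above -40%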
gsp antag = qHTS for Antagonists of gsp, the Etiologic Mutation Responsible for Fibrous Dysplasia/McCune-Albright Syndrome: qHTS. gsp-mutant cells, cAMP HTRF, 30 min. Potency, µM (doses to about 76.9 µM), hits mostly inhibitors. hit rate 0.4% among 340,000; calls by dose curve; cell line not stated here;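 note: intracellular cAMP measured with PDE inhibitor Ro 20-1724 present during compound exposure; nearly all actives have a fitted effect of over 65% in size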
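Cells, 2000/well, grown 16–24 h in DMEM 10% FBS with 0.5 mg/ml G418, then compounds plus […] (300 uM addition stock), 30 min at 37C. cAMP read by HTRF (cAMP-d2 and anti-cAMP antibody-K in lysis buffer) after 30 min RT.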
RXFP1 agonist = qHTS Assay for Agonists of the Relaxin Receptor RXFP1 | Potency, µM (series often up to 57.5 µM), usual class: activators | Relaxin receptor 1 (Homo sapiens), Q9HBX9 | HEK293T-RXFP1 cAMP TR-FRET, 30 min; response scale: percent of porcine relaxin response, buffer zero | hit rate 0.3% among 370,000; note: nearly all actives have a fitted effect of over 60% in size
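HEK293 cells stably expressing RXFP1, treated 30 min at 37C with compounds plus PDE4 inhibitor Ro 20174; cAMP measured by HTRF TR-FRET. Normalized to buffer and 29 nM porcine relaxin; EC50 by Hill fit.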
gsp ag = qHTS for Agonist of gsp, the Etiologic Mutation Responsible for Fibrous Dysplasia/McCune-Albright Syndrome: qHTS. gsp mutant cells, cAMP HTRF, 30 min. Potency, µM (titrated, usually from 76.9 µM), most hits filed as activators. hit rate 0.13% among 340,000. AID 624287, 2012; active = well fitted activation curve with a large enough effect; inconclusive = small, poorly fitted or top-dose-only effect, or another doubt; inactive = no such curve, though single readings can be large or run the other way; cell line not stated here;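 note: phosphodiesterase inhibitor Ro 20-1724 added with compounds to block cAMP breakdown; nearly all actives have a fitted effect of over 60% in size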
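Cells stably selected in G418 were plated at 2000/well, grown 16-24 hr, then given compounds in DMSO with the PDE inhibitor […] (300 uM solution added) for 30 min at 37C; cAMP was read by HTRF.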
S-ASM inh = Inhibitors of Secretory Acid Sphingomyelinase (S-ASM): qHTS; Sphingomyelin phosphodiesterase (Homo sapiens), P17405; placental ASM, HMU-PC fluorogenic substrate, 60 min; Potency, µM (series often up to 57.5 µM), hits mostly inhibitors; hit rate 0.006% among 340,000
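Human placenta-derived ASM enzyme was preincubated with compound for 10 minutes at room temperature, then given fluorogenic substrate HMU-PC0 (9 uM final) for 60 minutes at 37 °C; a pH 10 stop preceded fluorescence reading at Ex 386/Em 447 nm.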
a7 integrin act = qHTS for Activators of Integrin-Mediated Alleviation for Muscular Dystrophy; alpha7betagal myoblasts, beta-gal FDG fluorescence, 48 h; Potency, µM (doses to about 38.3 µM), hits mostly activators; hit rate 0.064% among 350,000; note: nearly all actives have a fitted effect of over 60% in size
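alpha7betagal+/- myoblasts (passage 13, 250/well) treated 48 h at 37C with compounds at 1:260 dilution of DMSO stock. Lysed, then beta-galactosidase activity read as FDG fluorescence (ex 480/em 540) after 30 min, with pre-read for autofluorescence.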
Of the large screens only hits and unclear results are named; the others gave an inactive call. Unless noted, calls come from the whole dose curve; as a rule, active = well fitted curve in the direction sought with a large enough effect; inconclusive = small, poorly fitted or top-dose-only effect, or another doubt; inactive = no such curve, though single readings can be large; an effect the other way counts as inactive or inconclusive.

Cc1ccc(Cn2c(SCc3ccc(C(=O)N4CCCCC4)cc3)nc3ccncc32)cc1	none (no result: gsp antag, gsp ag, S-ASM inh, a7 integrin act)
O=C1CN(C(=O)c2ccccc2C(F)(F)F)C(c2ccccc2)c2cc(F)ccc2N1 (centres undefined)	none (no result: gsp antag, gsp ag, S-ASM inh, a7 integrin act)
Cc1ccc(/C=N/Nc2nc(N3CCCCC3)nc(N3CCCCC3)n2)o1	none
Cc1c(Cl)cccc1NC(=O)Nc1ccc2snnc2c1	none (no result: RXFP1 antag, gsp antag, gsp ag, S-ASM inh, a7 integrin act)
CCC1=C(OC(=O)N(CC)CC)N2C(=O)OC(=NCCc3c[nH]c4ccccc34)[C@]2(Cc2ccccc2)[C@H]2C1=CC[C@H]1C(=O)NC(=O)[C@H]12	gsp antag 11µM (no result: RXFP1 antag)
CC1CCCCC1NC(=O)CN1CCC(NC(=O)C(C)(C)C)CC1 (centres undefined)	none (no result: gsp antag, RXFP1 agonist, S-ASM inh)
CCOC(=O)N1CCN(C(=O)CSCC(=O)Nc2nc(-c3ccc(Cl)s3)cs2)CC1	gsp antag 25µM
COc1ccc(CCN2C(=S)N(C)C(=O)C2CC(=O)Nc2ccc(OC)cc2)cc1 (centres undefined)	RXFP1 antag -63
Cc1ccccc1-c1cc(C(=O)NCc2cccc(Br)c2)nn1CC1CC(c2cccc([N+](=O)[O-])c2)=NO1 (centres undefined)	none (no result: RXFP1 antag, RXFP1 agonist)
Cc1ccccc1OCCCCn1c(CCNC(=O)C(C)(C)C)nc2ccccc21	RXFP1 antag -63 (no result: gsp antag, gsp ag, S-ASM inh, a7 integrin act)
CCOc1ccccc1CNC(=O)CSc1n[nH]c(-c2ccccc2)n1	none (no result: gsp antag, gsp ag, S-ASM inh, a7 integrin act)
O=C(Nc1nnc(SCc2ccc(F)cc2)s1)C1Cc2ccccc2CN1C(=O)c1ccco1 (centres undefined)	RXFP1 antag -64.1
COc1c(F)c(F)c(C(=O)Nc2ccc3oc(-c4ccncc4)nc3c2)c(F)c1F	gsp antag 28.2µM
COc1ccc(NC(=O)CC2C(=O)N(C)C(=S)N2CCc2ccc(F)cc2)cc1 (centres undefined)	none
COC(=O)c1ccc(/C(O)=C(\C#N)c2nc3ccccc3s2)cc1	gsp antag 17.8µM
O=C1CC(c2ccc(Cl)cc2)CC(=O)N1	none (no result: gsp antag, RXFP1 agonist, gsp ag, S-ASM inh, a7 integrin act)
CSc1ccc(CCNC(=O)CCc2nnc3ccc(NCCCN4CCCC4=O)nn23)cc1	RXFP1 antag -70, RXFP1 agonist inconclusive, gsp ag inconclusive
CCOC(=O)N1CCN(C(=O)CSCC(=O)Nc2nc(-c3ccc(-c4ccccc4)cc3)cs2)CC1	gsp antag 25µM
O=C(CSc1ccc2nnc(-c3ccncc3)n2n1)Nc1ccc2c(c1)OCCO2	gsp ag inconclusive (no result: RXFP1 antag)
CC(C)CCC(O)(c1ccccc1)C(CN1CCOCC1)c1ccccc1 (centres undefined)	RXFP1 antag -80
CC(=O)N1CCCc2cc(S(=O)(=O)N3CCCC(C(=O)N4CCN(c5ccccc5F)CC4)C3)ccc21 (centres undefined)	none (no result: gsp antag, gsp ag, S-ASM inh, a7 integrin act)
COc1cc(CNCc2ccncc2)cc(Br)c1OCc1ccccc1F	gsp antag 32µM
NNc1nc(-c2ccccc2)c2cc(Br)ccc2n1	none
Cc1cc(S(=O)(=O)NCc2ccncc2)c(C)cc1Br	gsp ag inconclusive
COc1ccc2nc(Nc3nc(C)c(C(C)=O)s3)sc2c1	RXFP1 antag -70
O=C(O)c1ccc(NC2=C(Cl)C(=O)c3ccccc3C2=O)cc1	gsp antag 28.2µM, gsp ag inconclusive, a7 integrin act inconclusive
COc1nc(-c2ccccc2)c2cc(Br)ccc2n1	gsp ag 13µM (no result: RXFP1 agonist)
c1ccc(-c2nc(NCc3cccnc3)c3ccccc3n2)cc1	none
O=C(COC(=O)c1c2ccccc2cc2ccccc12)Nc1ncc(C(F)(F)F)cc1Cl	gsp ag 25µM
Cc1c(C)c2c(c(C)c1OC(=O)CCC(=O)OCCO)CC[C@](C)(CCC[C@H](C)CCC[C@H](C)CCCC(C)C)O2	none (no result: gsp antag, RXFP1 agonist, gsp ag, S-ASM inh, a7 integrin act)
CN(C(=O)CSc1nc2ccccc2[nH]1)c1ccc(F)cc1	none (no result: gsp antag, gsp ag, S-ASM inh, a7 integrin act)
